Source: PubChem
Sampled rows, rich in hits. Any-hit rate of the full collection: about 8.8%.
Lamin A splicing = modulators of lamin A splicing; Potency, µM (highest dose often 46.1 µM), inactives show top-dose ratio change, negative = inhibition, hits mostly inhibitors; AID 1487; hit rate 0.01% among 200,000; HeLa LMNA splicing GFP/RFP minigene ratio, 48 h; active means well fitted inhibition curve with a large enough effect in the signal ratio, with a control signal flat, not every such curve was filed as active; inconclusive means small, poorly fitted or top-dose-only effect, or effect the other way, or a change in a side signal; the % refers to the signal ratio; further: on the % scale 0 is the no-effect control and ±100 the full control effect
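S3 HeLa stable clones carrying a lamin A-EGFP splicing minigene plus DsRed2 were seeded at 600 cells/well in Opti-MEM with 2% FBS, pin-dosed and incubated 48 h at 37°C. Acumen cytometry (488 nm) gave the GFP/RFP total-intensity ratio.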
ALDH1A1 block = ALDH1A1 (human) enzyme inhibition | hit rate 7.3% among 220,000 | Potency, µM (series often up to 75.3 µM), without a hit: at the highest dose activity, negative = inhibition, most hits filed as inhibitors | Purified ALDH1A1, NADH fluorescence, propionaldehyde substrate | P00352; active means well fitted inhibition curve with a large enough effect, not every such curve was filed as active; inconclusive means small, poorly fitted or top-dose-only effect, or another doubt; inactive means no such curve, though single readings can be large or run the other way;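 further: plate controls were no enzyme wells and a reference inhibitor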
Target sequence (P00352 whole entry, looked up): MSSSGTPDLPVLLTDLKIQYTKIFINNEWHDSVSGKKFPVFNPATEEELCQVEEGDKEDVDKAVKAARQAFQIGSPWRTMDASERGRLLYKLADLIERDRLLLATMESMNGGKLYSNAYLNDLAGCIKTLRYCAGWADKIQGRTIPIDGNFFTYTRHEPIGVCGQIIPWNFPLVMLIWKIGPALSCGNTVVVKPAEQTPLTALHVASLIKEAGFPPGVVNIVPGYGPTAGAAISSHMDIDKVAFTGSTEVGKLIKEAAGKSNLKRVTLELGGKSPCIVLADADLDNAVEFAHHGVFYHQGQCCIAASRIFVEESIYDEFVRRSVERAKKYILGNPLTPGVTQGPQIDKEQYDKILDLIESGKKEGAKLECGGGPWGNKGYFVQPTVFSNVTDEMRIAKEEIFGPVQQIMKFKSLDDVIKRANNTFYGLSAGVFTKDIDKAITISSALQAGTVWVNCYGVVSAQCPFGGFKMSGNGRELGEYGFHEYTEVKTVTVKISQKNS
HTT cytoprotect = cytoprotection in Huntington HTT-Q103 PC12 cell model | AID 1471 | hit rate 0.14% among 230,000 | Potency, µM (top dose mostly 56.4 µM), without a hit: cytoprotection (ATP increase), usual class: activators | PC12 HTT-Q103 induced, cytoprotection, ATP luminescence, 40 h; further: % of control where 0% means no effect; nearly all actives have a fitted effect of over 45% in size
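Readout: ATPlite luminescence (ATP level). Model: stable PC12, inducible Htt exon1 Q103-GFP. Inducer: tebufenozide, 100 nM final. Compounds: dose series. No G418 in medium.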
HttQ103 aggreg = reduces HttQ103-GFP aggregates in PC12 cells; PC12 HttQ103-GFP aggregates, Acumen cytometry, 40 h; Potency, µM (top dose mostly 46.1 µM), for the others: at the highest dose activity change, negative = inhibition, usual class: inhibitors; hit rate 1.1% among 220,000; AID 1688; further: on the % scale 0 is the no-effect control and ±100 the full control effect; nearly all actives have a fitted effect of over 60% in size
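Huntingtin Q103 exon 1–GFP aggregates in induced PC12 cells (100 nM tebufenozide) were quantified by cytometry from lysates, with compounds dosed in titration.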
HPGD inh = HPGD (human) dehydrogenase inhibition; P15428; Potency, µM, inactives show at the highest dose activity change, negative = inhibition, hits mostly inhibitors; hit rate 4.3% among 150,000; purified HPGD, NADH fluorescence kinetic, PGE2 substrate; active means well fitted inhibition curve with a large enough effect, not every such curve was filed as active; inconclusive means small, poorly fitted or top-dose-only effect, or another doubt; inactive means no such curve, though single readings can be large or run the other way; further: on the % scale 0 is the no-effect control and ±100 the full control effect
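NADH formation kinetics: reaction with 30 uM PGE2 and 1 mM NAD+ (final), 20 nM enzyme, Tris-HCl pH 8 with Tween 20, after 15 min compound preincubation at room temperature. Fluorescence change, last versus first of five reads.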
* = called active by the depositor; ? = inconclusive; nt = no result shown; [ ] = another dose, or the depositor's remark. Unless noted, the call rests on the fitted dose curve; in most records, active means well fitted curve in the direction sought with a large enough effect; inconclusive means small, poorly fitted or top-dose-only effect, or another doubt; inactive means no such curve, though single readings can be large; an effect the other way counts as inactive or inconclusive. Potency means the concentration at half of the fitted maximal effect.

SMILES | Lamin A splicing | ALDH1A1 block | HTT cytoprotect | HttQ103 aggreg | HPGD inh
N#C/C(=C\c1ccc(O)c(O)c1)C(=O)OCCc1cccs1 | nt | -11% | -16% | nt | 28µM*
COc1ccc(C(=O)CSc2nnc(CN3CCCCC3)n2-c2ccc(F)cc2)cc1OC | -8% | 4% | -15%[10 µM] | 2% | -6%
C=CCNC(=O)c1oc2ccc(S(=O)(=O)N(CC)CC)cc2c1C | -4% | 20µM* | -6% | 9% | 20µM*
O=C(C1=C(O)C(=O)N(CCOCCO)C1c1cccs1)c1cccs1 (stereo not given) | ? | 2.2µM* | -23%[0.074 µM] | 0% | -10%
COc1ccc(Cn2c(CNC(=O)Cc3ccc(OC)c(OC)c3)nc3cccnc32)cc1 | 8%[46 µM] | nt | nt | nt | nt
Cc1ccc(S(=O)(=O)Cc2ccc(C(=O)NCc3ccc4c(c3)OCO4)o2)cc1 | -12% | 10µM* | -73%[10 µM] | ? | -13%
Cc1ccc(NC(=S)Nc2cccc3cnccc23)c(C)c1 | ? | 18µM* | -26% | -20% | nt
COc1ccc2c(=O)c3c(=O)n(Cc4ccco4)c(-c4ccccc4)nc3oc2c1 | 4% | 22µM* | -15% | 10% | -19%
CCCCOc1ccc(C(=O)C(CN2CCOCC2)c2ccccc2)cc1 (stereo not given) | ? | 4% | nt | 36%[9.22 µM] | -3%
O=C(N/N=C/C=C\c1ccco1)c1ccccn1 | nt | nt | -18%[10 µM] | 20%[9.22 µM] | nt
Cc1ccc(OCC(=O)NC(=S)Nc2ccc3c4c(cccc24)CC3)cc1 | -7% | 10µM* | nt | ? | -12%
CN(C)c1ccc(/C=C/c2cc[n+]([O-])cc2)cc1 | 11% | 0% | -13% | 7% | -14%
CCOC(=O)c1sc(=S)n(C)c1NC(=O)c1ccc(F)cc1 | -14% | 2.5µM* | -4%[10 µM] | -2% | 7.9µM*
COc1ccc(C(=O)NC(=S)N(Cc2ccccc2)Cc2ccccc2)cc1 | -23% | ? | 12% | 10µM* | -16%
CCOC(=O)c1ccc2c(c1)N(CC(=O)Nc1ccc(C)cc1C)C(=O)c1ccccc1S2 | -15%[46 µM] | nt | nt | nt | nt
Cc1nc2cnc(Oc3ccccc3)nc2n(CCc2ccccc2)c1=O | nt | ? | -13% | nt | -3%
O=Cc1cnc(N2CCN(Cc3ccccc3)CC2)s1 | nt | 0.79µM* | -27% | 32%[9.22 µM] | nt
O=C(CSc1ccc([N+](=O)[O-])cc1)NCC1CCCCC1 | nt | 28µM* | -20% | -12% | nt
Cc1c(NC(=O)/C(C#N)=C/c2ccc(-c3cccc(Cl)c3)o2)c(=O)n(-c2ccccc2)n1C | -17% | 4% | 23%[10 µM] | -21% | 18µM*
O=C(Nc1ccc(F)cc1)C(c1ccccc1)N1CCN(C(=O)c2ccco2)CC1 (stereo not given) | 1% | 5µM* | -16% | 10% | -18%
CCCc1nn2c(=O)cc(COC(=O)C3CCCCC3)nc2s1 | -18%[46 µM] | nt | nt | nt | nt
Cc1ccc(-c2csc(NC(=O)c3cccc(S(=O)(=O)N4CCN(C)CC4)c3)n2)cc1 | ? | 2.5µM* | -8% | 11% | -27%
CN(C)S(=O)(=O)c1cccc(C(=O)OCC(=O)c2ccc3c(c2)NC(=O)CO3)c1 | -5% | 22µM* | 4% | 14% | -23%
CCCCCC(=O)NNC(=S)NC(=O)c1ccc([N+](=O)[O-])cc1 | ? | 6.3µM* | -54% | -13% | nt
CSc1ccc(OC2CCCCC2NS(=O)(=O)c2ccccc2)cc1 (stereo not given) | ? | 1.3µM* | 37%[10 µM] | 12% | -14%
CC(=O)Nc1ccc(Oc2ccc(-c3noc(C)n3)cc2)cc1 | ? | -5% | -19% | ? | 7.9µM*
O=C(O)COc1ccc(=O)n(-c2ccccc2)n1 | -6% | 13% | 5% | ? | 5%
